# Measured values: the supplement of paper PMC10849652
# Targets with a hit are over-represented here; the source holds about 8,800 in all. About 0.5% of all pairs of compound and target were hits. Values without a mark were called inactive.
# How the values were obtained:
# Experiment in all cases: log2 fold change, soluble protein after heating vs DMSO (PISA); higher = thermal stabilisation; K562 lysate, 10 uM; active = over 0.2 and 3.5 SD of the protein, either way, in both replicates (recomputed)
# lapatinib = compound: CS(=O)(=O)CCNCc1ccc(-c2ccc3ncnc(Nc4ccc(OCc5cccc(F)c5)c(Cl)c4)c3c2)o1 [lapatinib]
# In short: (§1)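 Values give the log-two fold change in thermal stability against solvent controls, from duplicates. Crude K562 extract at 1 mg/mL protein, made by dounce homogenisation in PBS pH 7.4 with 1 mM MgCl2, was treated with 10 μM compound for 30 min. After 3 min heating across 48°C-58°C, aliquots were pooled, adjusted to 0.5% NP-40 at 4°C and centrifuged at 21,000xg for 90 min. The supernatant was measured by TMTpro 16plex LC-MS/MS with channel sums equalised.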
# pictilisib = compound: CS(=O)(=O)N1CCN(Cc2cc3nc(-c4cccc5[nH]ncc45)nc(N4CCOCC4)c3s2)CC1 [pictilisib]
# In short: as §1
# crizotinib = compound: C[C@@H](Oc1cc(-c2cnn(C3CCNCC3)c2)cnc1N)c1c(Cl)ccc(F)c1Cl [crizotinib]
# In short: as §1
# [1] = compound: C[C@H](C1=CC=C(C=C1)C(=O)NC2=C3C=CNC3=NC=C2)N
# In short: as §1
# duvelisib = compound: C[C@H](Nc1ncnc2nc[nH]c12)c1cc2cccc(Cl)c2c(=O)n1-c1ccccc1 [duvelisib]
# In short: as §1
# gandotinib = compound: Cc1cc(Nc2cc(CN3CCOCC3)c3nc(C)c(Cc4ccc(Cl)cc4F)n3n2)n[nH]1 [gandotinib]
# In short: as §1
# tozasertib = compound: Cc1cc(Nc2cc(N3CCN(C)CC3)nc(Sc3ccc(NC(=O)C4CC4)cc3)n2)n[nH]1 [tozasertib]
# In short: as §1
# doramapimod = compound: Cc1ccc(-n2nc(C(C)(C)C)cc2NC(=O)Nc2ccc(OCCN3CCOCC3)c3ccccc23)cc1 [doramapimod]
# In short: as §1
# bafetinib = compound: Cc1ccc(NC(=O)c2ccc(CN3CC[C@H](N(C)C)C3)c(C(F)(F)F)c2)cc1Nc1nccc(-c2cncnc2)n1 [bafetinib]
# In short: as §1
# [2] = compound: Cc1cccc(CC(=O)N2CCc3c2ccc(-c2cn(C)c4ncnc(N)c24)c3F)n1
# In short: as §1
# nilotinib = compound: Cc1cn(-c2cc(NC(=O)c3ccc(C)c(Nc4nccc(-c5cccnc5)n4)c3)cc(C(F)(F)F)c2)cn1 [nilotinib]
# In short: as §1
# [3] = compound: Cc1nc(Nc2n[nH]c3c2CN(C(=O)N[C@H](CN(C)C)c2ccccc2)C3(C)C)c2sccc2n1
# In short: as §1
# dasatinib = compound: Cc1nc(Nc2ncc(C(=O)Nc3c(C)cccc3Cl)s2)cc(N2CCN(CCO)CC2)n1 [dasatinib]
# In short: as §1
# [4] = compound: Cc1ncc(-c2ccnc(Nc3ccc(S(C)(=O)=O)cc3)n2)n1C(C)C
# In short: as §1
# [5] = compound: Cn1cc(-c2ccc3c(c2)CCN3C(=O)Cc2cccc(C(F)(F)F)c2)c2c(N)ncnc21
# In short: as §1
# quisinostat = compound: Cn1cc(CNCC2CCN(c3ncc(C(=O)NO)cn3)CC2)c2ccccc21 [quisinostat]
# In short: as §1
# tipifarnib = compound: Cn1cncc1[C@@](N)(c1ccc(Cl)cc1)c1ccc2c(c1)c(-c1cccc(Cl)c1)cc(=O)n2C [tipifarnib]
# In short: as §1
# [6] = compound: NC(=O)Nc1cc(-c2cccc(F)c2)sc1C(=O)N[C@H]1CCCNC1
# In short: as §1
# [7] = compound: NC(=O)c1cnc(N[C@@H]2CCCC[C@@H]2N)nc1Nc1cccc(-n2nccn2)c1
# In short: as §1
# [8] = compound: NC1(c2ccc(-c3nc4ccn5c(=O)[nH]nc5c4cc3-c3ccccc3)cc2)CCC1
# In short: as §1
# Chain of UniProt Q9P107 (Q9P107 whole entry, looked up): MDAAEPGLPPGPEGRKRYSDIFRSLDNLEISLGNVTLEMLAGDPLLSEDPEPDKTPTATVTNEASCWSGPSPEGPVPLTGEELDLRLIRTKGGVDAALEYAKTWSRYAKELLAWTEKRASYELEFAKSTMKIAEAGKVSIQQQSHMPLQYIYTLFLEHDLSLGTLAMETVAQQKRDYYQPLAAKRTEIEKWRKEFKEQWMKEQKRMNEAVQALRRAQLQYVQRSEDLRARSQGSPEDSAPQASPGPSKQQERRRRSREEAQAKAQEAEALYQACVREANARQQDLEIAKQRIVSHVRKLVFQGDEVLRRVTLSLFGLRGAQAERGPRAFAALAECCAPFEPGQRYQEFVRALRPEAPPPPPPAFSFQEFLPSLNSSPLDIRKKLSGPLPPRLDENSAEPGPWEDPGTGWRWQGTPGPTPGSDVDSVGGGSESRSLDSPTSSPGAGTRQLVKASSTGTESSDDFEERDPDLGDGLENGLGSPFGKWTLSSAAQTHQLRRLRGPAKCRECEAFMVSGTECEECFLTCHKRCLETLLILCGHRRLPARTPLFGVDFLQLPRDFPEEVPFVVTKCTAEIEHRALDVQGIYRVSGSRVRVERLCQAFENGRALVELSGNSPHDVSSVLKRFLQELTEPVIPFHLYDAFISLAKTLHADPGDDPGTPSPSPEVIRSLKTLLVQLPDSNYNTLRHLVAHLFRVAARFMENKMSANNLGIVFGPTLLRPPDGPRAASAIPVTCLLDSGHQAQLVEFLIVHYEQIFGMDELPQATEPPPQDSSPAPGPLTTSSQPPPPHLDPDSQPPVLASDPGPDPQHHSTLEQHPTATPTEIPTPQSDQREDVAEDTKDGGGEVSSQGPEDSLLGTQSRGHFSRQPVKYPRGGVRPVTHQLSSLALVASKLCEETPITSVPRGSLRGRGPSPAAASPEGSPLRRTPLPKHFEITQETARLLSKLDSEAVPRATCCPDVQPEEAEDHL
# Chain of UniProt P15260 (P15260 whole entry, looked up): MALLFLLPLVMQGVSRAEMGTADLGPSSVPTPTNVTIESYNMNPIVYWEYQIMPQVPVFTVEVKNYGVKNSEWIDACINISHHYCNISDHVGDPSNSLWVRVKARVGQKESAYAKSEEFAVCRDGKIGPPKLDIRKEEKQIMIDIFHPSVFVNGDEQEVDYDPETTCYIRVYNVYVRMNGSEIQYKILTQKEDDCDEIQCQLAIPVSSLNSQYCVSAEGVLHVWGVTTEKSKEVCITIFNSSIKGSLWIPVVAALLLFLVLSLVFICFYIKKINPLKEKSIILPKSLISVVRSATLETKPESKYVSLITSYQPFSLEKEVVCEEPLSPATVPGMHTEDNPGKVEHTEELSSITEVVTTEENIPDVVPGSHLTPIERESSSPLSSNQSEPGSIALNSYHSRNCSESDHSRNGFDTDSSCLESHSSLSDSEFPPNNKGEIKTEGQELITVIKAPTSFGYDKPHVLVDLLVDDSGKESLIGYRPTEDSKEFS
# Chain of UniProt Q13547 (Q13547 whole entry, looked up): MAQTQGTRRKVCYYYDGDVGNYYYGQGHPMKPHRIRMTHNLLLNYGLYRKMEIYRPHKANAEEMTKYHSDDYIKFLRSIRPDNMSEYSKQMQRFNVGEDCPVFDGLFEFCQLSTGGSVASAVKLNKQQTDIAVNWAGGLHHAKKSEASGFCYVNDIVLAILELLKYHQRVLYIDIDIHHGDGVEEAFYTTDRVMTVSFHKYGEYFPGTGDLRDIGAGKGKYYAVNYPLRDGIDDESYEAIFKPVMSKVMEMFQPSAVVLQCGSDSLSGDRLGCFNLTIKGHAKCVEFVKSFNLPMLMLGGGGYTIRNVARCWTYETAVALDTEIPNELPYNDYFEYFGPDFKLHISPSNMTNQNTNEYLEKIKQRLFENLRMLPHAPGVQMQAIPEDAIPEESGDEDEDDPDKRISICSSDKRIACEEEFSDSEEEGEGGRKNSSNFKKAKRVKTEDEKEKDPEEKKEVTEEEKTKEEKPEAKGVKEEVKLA
# Chain of UniProt P78347 (P78347 whole entry, looked up): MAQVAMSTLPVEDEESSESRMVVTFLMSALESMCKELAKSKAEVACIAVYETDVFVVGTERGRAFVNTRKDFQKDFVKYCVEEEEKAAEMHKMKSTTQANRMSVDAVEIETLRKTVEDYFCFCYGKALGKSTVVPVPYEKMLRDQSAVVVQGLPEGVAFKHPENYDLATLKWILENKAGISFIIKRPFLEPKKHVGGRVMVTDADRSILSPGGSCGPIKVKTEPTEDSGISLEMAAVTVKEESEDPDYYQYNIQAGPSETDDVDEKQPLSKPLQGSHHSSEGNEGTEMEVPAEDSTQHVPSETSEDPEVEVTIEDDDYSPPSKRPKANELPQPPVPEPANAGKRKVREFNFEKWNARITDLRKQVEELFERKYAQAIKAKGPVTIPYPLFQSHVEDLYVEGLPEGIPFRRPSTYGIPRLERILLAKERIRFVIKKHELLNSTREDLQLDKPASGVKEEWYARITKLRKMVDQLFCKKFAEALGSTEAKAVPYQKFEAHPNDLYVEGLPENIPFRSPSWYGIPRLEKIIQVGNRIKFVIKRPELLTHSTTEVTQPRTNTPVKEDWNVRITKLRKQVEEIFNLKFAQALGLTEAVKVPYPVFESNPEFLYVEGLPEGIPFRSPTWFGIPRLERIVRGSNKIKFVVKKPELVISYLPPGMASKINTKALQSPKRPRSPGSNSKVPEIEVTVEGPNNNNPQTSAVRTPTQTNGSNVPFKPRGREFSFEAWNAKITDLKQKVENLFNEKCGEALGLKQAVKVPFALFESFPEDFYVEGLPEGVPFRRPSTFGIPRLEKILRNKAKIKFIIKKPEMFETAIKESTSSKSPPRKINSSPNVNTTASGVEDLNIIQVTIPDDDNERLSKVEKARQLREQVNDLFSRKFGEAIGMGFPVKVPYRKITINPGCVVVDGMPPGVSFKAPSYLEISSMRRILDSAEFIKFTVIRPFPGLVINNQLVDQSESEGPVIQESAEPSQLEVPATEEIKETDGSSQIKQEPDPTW
# Chain of UniProt P32780 (P32780 whole entry, looked up): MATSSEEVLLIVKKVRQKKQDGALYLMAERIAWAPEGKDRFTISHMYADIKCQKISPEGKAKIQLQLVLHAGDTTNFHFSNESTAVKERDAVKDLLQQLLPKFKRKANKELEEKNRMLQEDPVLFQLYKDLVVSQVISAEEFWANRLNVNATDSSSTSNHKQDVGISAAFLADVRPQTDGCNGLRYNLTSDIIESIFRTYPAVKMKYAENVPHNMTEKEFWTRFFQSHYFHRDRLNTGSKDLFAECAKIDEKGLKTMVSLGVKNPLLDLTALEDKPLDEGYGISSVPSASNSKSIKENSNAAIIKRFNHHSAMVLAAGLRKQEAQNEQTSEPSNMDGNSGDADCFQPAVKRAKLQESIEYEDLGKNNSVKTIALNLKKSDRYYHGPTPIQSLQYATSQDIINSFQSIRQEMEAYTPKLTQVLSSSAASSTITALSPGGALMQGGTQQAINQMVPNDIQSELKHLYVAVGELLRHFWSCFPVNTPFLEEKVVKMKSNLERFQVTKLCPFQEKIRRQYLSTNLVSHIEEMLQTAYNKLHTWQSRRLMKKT
# Chain of UniProt P62873 (P62873 whole entry, looked up): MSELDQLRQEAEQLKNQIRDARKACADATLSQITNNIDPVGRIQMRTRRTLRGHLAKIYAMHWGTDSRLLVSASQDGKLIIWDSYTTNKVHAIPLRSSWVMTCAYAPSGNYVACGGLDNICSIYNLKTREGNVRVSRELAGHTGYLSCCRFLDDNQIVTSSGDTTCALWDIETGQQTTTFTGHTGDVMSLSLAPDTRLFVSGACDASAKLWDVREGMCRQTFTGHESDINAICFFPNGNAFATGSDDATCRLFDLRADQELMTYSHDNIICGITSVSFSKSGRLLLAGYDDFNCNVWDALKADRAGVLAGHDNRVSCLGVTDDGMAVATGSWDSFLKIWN
# Chain of UniProt Q9Y223 (Q9Y223 whole entry, looked up): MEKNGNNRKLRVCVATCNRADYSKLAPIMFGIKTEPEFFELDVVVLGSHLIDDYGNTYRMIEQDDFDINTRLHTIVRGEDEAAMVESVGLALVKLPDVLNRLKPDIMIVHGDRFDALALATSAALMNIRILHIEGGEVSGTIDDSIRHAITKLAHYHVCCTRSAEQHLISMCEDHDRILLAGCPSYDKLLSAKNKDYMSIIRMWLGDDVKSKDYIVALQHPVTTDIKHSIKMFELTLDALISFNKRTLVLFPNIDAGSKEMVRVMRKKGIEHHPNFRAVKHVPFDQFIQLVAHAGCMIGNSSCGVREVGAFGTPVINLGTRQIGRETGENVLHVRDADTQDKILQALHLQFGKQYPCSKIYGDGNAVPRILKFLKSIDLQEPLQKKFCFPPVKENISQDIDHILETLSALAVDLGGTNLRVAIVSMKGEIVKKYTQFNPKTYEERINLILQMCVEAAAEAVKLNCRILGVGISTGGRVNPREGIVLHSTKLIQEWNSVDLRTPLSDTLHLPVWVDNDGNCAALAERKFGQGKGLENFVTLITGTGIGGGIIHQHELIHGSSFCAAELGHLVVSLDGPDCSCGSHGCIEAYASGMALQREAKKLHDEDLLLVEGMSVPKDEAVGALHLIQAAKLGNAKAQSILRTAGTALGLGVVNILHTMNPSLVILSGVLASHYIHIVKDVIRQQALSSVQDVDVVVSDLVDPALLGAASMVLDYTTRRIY
# Chain of UniProt Q14103 (Q14103 whole entry, looked up): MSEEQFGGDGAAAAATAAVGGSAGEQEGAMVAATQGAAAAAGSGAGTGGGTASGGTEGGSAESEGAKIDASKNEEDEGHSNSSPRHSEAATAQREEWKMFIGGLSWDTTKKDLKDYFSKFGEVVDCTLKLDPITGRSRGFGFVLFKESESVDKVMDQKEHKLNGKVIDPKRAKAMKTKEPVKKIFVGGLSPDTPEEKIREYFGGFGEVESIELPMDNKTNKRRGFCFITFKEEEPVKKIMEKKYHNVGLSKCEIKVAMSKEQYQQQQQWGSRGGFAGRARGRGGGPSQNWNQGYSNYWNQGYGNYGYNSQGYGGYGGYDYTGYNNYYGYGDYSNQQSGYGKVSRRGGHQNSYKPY
Target,log2 fold change (lapatinib),log2 fold change (pictilisib),log2 fold change (crizotinib),log2 fold change [1],log2 fold change (duvelisib),log2 fold change (gandotinib),log2 fold change (tozasertib),log2 fold change (doramapimod),log2 fold change (bafetinib),log2 fold change [2],log2 fold change (nilotinib),log2 fold change [3],log2 fold change (dasatinib),log2 fold change [4],log2 fold change [5],log2 fold change (quisinostat),log2 fold change (tipifarnib),log2 fold change [6],log2 fold change [7],log2 fold change [8]
IARS (UniProt P41252),-0.032,-0.006,-0.045,0.059,-0.001,-0.13,0.013,0.016,-0.015,-0.041,0.007,-0.007,-0.042,-0.015,0.053,-0.02,-0.003,0.038,0.001,-0.029
HNRNPUL1 (UniProt Q9BUJ2),-0.008,-0.05,0.043,0.005,0.01,-0.013,0.012,-0.107,0.051,-0.023,-0.291 (active),0.018,-0.012,0.006,0.01,0.015,0.019,0.045,-0.003,-0.009
IFNGR1 (UniProt P15260),-0.076,0.153,-0.008,-0.497,0.196,0.263,-0.001,-0.034,-0.144,0.378,0.227,-0.068,-0.018,0.133,-0.125,0.047,-0.08,0.013,0.084,-0.101
HMBOX1 isoform 5 (UniProt Q6NT76),0.254 (active),-0.097,0.023,0,0.021,0.052,0.035,-0.013,0.112,0.129,0.186,-0.038,-0.034,0.078,0.024,-0.008,0.077,0.001,0.041,-0.055
HAUS8 (UniProt Q9BT25),-0.022,-0.02,-0.055,0.057,-0.075,0.045,0.027,-0.007,-0.037,0.027,0.025,0.026,-0.073,0.005,0.015,-0.085,0.004,0.042,0.02,0.006
GMIP (UniProt Q9P107),-0.046,-0.015,-0.006,0.029,-0.005,-0.024,-0.014,-0.049,-0.068,0.041,-0.094,-0.041,-0.097,-0.058,0.023,-0.012,-0.017,0.034,-0.025,-0.022
HNRNPD isoform 3 (UniProt Q14103),-0.062,0.126,-0.07,-0.08,0.043,0.094,-0.078,0.045,0.166,0.033,0.012,-0.073,0.017,0.017,0.065,0.005,-0.002,0.021,0.028,-0.033
HNRNPD isoform 2 (UniProt Q14103),0.047,0.043,0.034,0.559 (active),0.015,-0.085,0.004,-0.023,0.095,-0.108,-0.047,0,-0.02,0.009,-0.05,0.139,0.029,-0.025,0.015,-0.008
GTF2H1 (UniProt P32780),-0.03,-0.017,-0.028,0.032,0.023,0.035,-0.019,-0.001,-0.03,-0.021,0.009,0.013,-0.012,-0.04,0.043,-0.064,0.084,0.06,0.037,-0.036
GTF2I (UniProt P78347),-0.005,-0.011,-0.039,-0.01,0.016,-0.086,-0.004,0.018,-0.066,0.027,0.001,0.002,-0.042,-0.011,0.035,-0.006,-0.008,0.034,0,-0.014
GNB1 (UniProt P62873),0.054,-0.022,-0.106,-0.114,0.003,0.04,-0.023,0.079,0.123,0.04,0.075,0.057,-0.078,0.098,-0.029,0.107,0.019,-0.137,-0.027,-0.018
HDAC2 (UniProt Q92769),-0.006,0.002,0.057,-0.047,-0.028,0.018,0.014,-0.05,-0.021,0.028,-0.022,0.014,-0.024,-0.013,0.044,0.635 (active),-0.011,0.018,0.001,-0.031
GTPBP2 (UniProt Q9BX10),0.064,-0.056,-0.052,0.021,0.043,-0.098,-0.048,0.027,-0.038,0.009,0.016,-0.009,-0.023,-0.014,0.005,-0.136,-0.079,0.042,0.04,0.046
GNE isoform 2 (UniProt Q9Y223),0.012,-0.005,-0.053,-0.01,-0.011,-0.127,-0.008,0.021,-0.031,0.034,-0.013,-0.003,0.003,-0.081,0.025,-0.042,0.008,0.061,-0.008,-0.006
HDAC1 (UniProt Q13547),0.004,0.01,-0.014,-0.04,-0.029,-0.004,-0.015,0.006,0.036,0.036,0.01,-0.024,-0.021,-0.019,0.028,0.857 (active),-0.041,-0.033,0.03,0.009
ILK (UniProt Q13418),0.01,-0.005,-0.038,0.01,-0.036,-0.015,0.005,0.004,-0.002,0.007,0.01,-0.066,0.071,0,0.014,-0.076,-0.001,0.097,-0.022,-0.036
